G9a block: qHTS Assay for Inhibitors of Histone Lysine Methyltransferase G9a; Histone-lysine N-methyltransferase EHMT2 (Homo sapiens), Q96KQ7; G9a H3K9 monomethylation, AlphaScreen, 2 h; Potency, µM (series often up to 102 µM), hits mostly inhibitors; 350,000 tested, 8.8% active; AID 504332, 2011; also: nearly all actives have a fitted effect of over 75% in size
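Step 1: enzyme (final 20 nM) with compound, 15 min RT. Step 2: substrate peptide 500 nM and SAM 20 uM, 2 h RT. Step 3: anti-H3K9me1 antibody and AlphaScreen beads, 10 min, then plate read.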
Sfp inh: qHTS Assay for Inhibitors of Bacillus subtilis Sfp phosphopantetheinyl transferase (PPTase) | Potency, µM, hits mostly inhibitors | 4'-phosphopantetheinyl transferase ffp (Bacillus subtilis), Q9F4F7 | AID 1490, 2009 | 310,000 tested, 3.5% active | Biochemical Sfp PPTase activity, qHTS;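 also: the enzyme is Sfp with the accession as filed and its product quenches rhodamine fluorescence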
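Sfp 15 nM + cpd, 15 min RT; start w/ rhodamine-CoA 5 uM, BHQ-2-YbbR 12.5 uM (final); 50 mM Hepes pH 7.6, 10 mM MgCl2, 0.01% NP-40, 0.01% BSA; read 525/598 nm at 0 and 30 min.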
BAZ2B block: qHTS Assay for Inhibitors of BAZ2B | Bromodomain adjacent to zinc finger domain protein 2B (Homo sapiens), Q9UIF8 | AlphaScreen BAZ2B-H3K14Ac peptide displacement | Potency, µM (doses to about 114 µM), usual class: inhibitors | 360,000 tested, 4.4% active | AID 504333, 2011; also: nearly all actives have a fitted effect of over 60% in size
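AlphaScreen displacement of biotin-H3(5-23)K14Ac peptide (50 nM final) from BAZ2B (50 nM final) in PBS pH 7.4, 0.01% Tween-20; complex preformed 30 min RT, then compounds (top 110 uM) 30 min RT, beads 20 min dark.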
PLK1 PBD inh: qHTS for Inhibitors of PLK1-PDB (polo-like kinase 1 - polo-box domain): Primary Screen. Plk1 PBD binding of FITC phosphopeptide, fluorescence polarization. Serine/threonine-protein kinase PLK1 (Homo sapiens), P53350. Potency, µM, hits mostly inhibitors. AID 720504, 2013. 360,000 tested, 2.8% active; also: series mostly up to about 57 µM; nearly all actives have a fitted effect of over 65% in size
Target sequence (P53350 whole entry, looked up, the tested form may be a part): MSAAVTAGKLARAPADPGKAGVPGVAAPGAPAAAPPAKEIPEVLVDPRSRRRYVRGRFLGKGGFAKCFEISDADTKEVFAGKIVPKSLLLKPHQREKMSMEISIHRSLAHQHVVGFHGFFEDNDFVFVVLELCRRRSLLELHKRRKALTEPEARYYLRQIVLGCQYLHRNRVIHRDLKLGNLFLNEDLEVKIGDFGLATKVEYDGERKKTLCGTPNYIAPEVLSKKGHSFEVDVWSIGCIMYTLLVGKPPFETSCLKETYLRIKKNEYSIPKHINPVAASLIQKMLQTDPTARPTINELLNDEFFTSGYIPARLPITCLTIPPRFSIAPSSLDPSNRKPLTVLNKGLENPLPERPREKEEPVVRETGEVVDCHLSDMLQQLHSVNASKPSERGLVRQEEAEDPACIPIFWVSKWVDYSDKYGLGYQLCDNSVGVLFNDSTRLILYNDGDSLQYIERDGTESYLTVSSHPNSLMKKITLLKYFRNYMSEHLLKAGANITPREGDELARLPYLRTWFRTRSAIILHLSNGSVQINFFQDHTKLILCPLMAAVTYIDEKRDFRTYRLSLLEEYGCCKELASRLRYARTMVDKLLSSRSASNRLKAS
HP1b binding inh: HTS for Inhibitors of HP1-beta Chromodomain Interactions with Methylated Histone Tails; Chromobox protein homolog 1 (Homo sapiens), P83916; AlphaScreen HP1-beta / biotin-H3K9me3 peptide binding; Potency, µM (series often up to 114 µM), usual class: inhibitors; 390,000 tested, 0.56% active; AID 540317, 2011; also: nearly all actives have a fitted effect of over 70% in size
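Compound inhibition of the preformed complex between 50 nM HP1-beta and 50 nM biotinylated H3K9me3 peptide was read by AlphaScreen. Buffer was PBS pH 7.4 with 0.01% Tween-20. Incubations ran 30 min at room temperature, with 10 ug/mL donor/acceptor beads.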
JMJD2A Tudor: qHTS Assay for Inhibitors of JMJD2A-Tudor Domain. AlphaScreen JMJD2A-Tudor / H3K4me3 peptide binding. AID 504339, 2011. 390,000 tested, 4.4% active. Potency, µM (titrated, usually from 114 µM), most hits filed as inhibitors; also: nearly all actives have a fitted effect of over 50% in size
Hits are given with their value; – = inactive; ? = inconclusive; · = no result shown; [ ] = another dose, or the depositor's remark. A selection: hits, their analogues and other compounds. The true share with any hit is near 12%. Calls follow the shape of the dose curve; as a rule, active = well fitted curve in the direction sought with a large enough effect; inconclusive = small, poorly fitted or top-dose-only effect, or another doubt; inactive = no such curve, though single readings can be large; an effect the other way counts as inactive or inconclusive.

SMILES	G9a block	Sfp inh	BAZ2B block	PLK1 PBD inh	HP1b binding inh	JMJD2A Tudor
CCOc1ccc(/C=C2\SC(=S)NC2=O)cc1OC	13µM	–	?	–	–	–
CCn1cc(C(=O)NCCCN(C)C)c(=O)c2cc(F)c(N3CCN(C)CC3)cc21	35µM	–	–	–	–	–
CC1CCCN(C(=O)CCS(=O)(=O)c2ccc3c(c2)n(C)c(=O)c(=O)n3C)C1 (centres undefined)	–	–	–	–	–	–
CC12CCC(C(=O)NNc3ccc([N+](=O)[O-])cc3)(OC1=O)C2(C)C (centres undefined)	–	–	–	–	–	–
O=C(NCC(c1cccs1)N1CCOCC1)c1ccccc1NS(=O)(=O)c1ccc(Cl)c([N+](=O)[O-])c1 (centres undefined)	45µM	–	–	–	–	–
C=CCNC(=S)NNc1nc2sc3c(c2c(=O)[nH]1)CC(C)(C)OC3	·	7.08µM	–	–	–	–
O=C(O)CC1CCC(=C(Cl)Cl)C1 (centres undefined)	44.7µM	–	?	–	–	–
Cc1cc(C(C)(C)C)cc(S(=O)(=O)Nc2ccc(O)c(C(=O)O)c2)c1C	?	89µM	–	–	–	–
CCOC(=O)c1c(C)[nH]c(O)c1C=Nc1ccc(Cl)cc1	50.1µM	?	–	–	?	–
Nc1n[nH]c(-c2ccccc2[N+](=O)[O-])n1	–	–	–	–	–	–
COc1ccc(NS(=O)(=O)c2ccc(C)c(C(=O)N3CC(C)OC(C)C3)c2)cc1 (centres undefined)	–	·	–	–	–	–
CC1CCCN(S(=O)(=O)c2cccc3nonc23)C1 (centres undefined)	–	–	–	–	–	–
CC12CCC(c3n[nH]c(=S)nc31)C2(C)C (centres undefined)	8.91µM	?	–	–	–	20µM
[O-][n+]1c2ccccc2cc2ccccc21	–[2.33 µM]	·	–	24µM	–	?
O=C(Nc1ccc(Br)cc1)c1cccc(S(=O)(=O)Nc2ccc(Br)cc2)c1	·	–	·	·	·	·
CCOc1ccccc1CN1CCc2nc(N3CCN(c4ccccc4F)CC3)ncc2C1	?	·	56µM	·	–	79µM
CCN(CCCNS(=O)(=O)c1ccc2c(c1)CCN2C(C)=O)c1cccc(C)c1	?	–	?	–	–	22µM
O=C1CCCCCN1CP(=O)(O)CCc1ccccc1	–	–	–	–	–	–
CN(C)c1ccc(C(C(=O)NCc2ccccc2)N(Cc2cccnc2)C(=O)c2snc(C(N)=O)c2N)cc1 (centres undefined)	50µM	–	?	–	–	?
COc1ccc(OC(C)C(=O)N2CCCc3ccccc32)cc1 (centres undefined)	·	–	–	–	–	–
Cc1cccc(C(=O)Nc2cccc(OCc3cc(=O)n4cc(C)sc4n3)c2)c1	–	·	–	·	–	–
CCC(=O)O[C@]1(C(=O)CCl)[C@@H](C)CC2C3C[C@H](F)C4=CC(=O)C=CC4(C)[C@@]3(F)C(O)CC21C (some centres undefined)	–[12.7 µM]	–	·	·	·	·
CCCNS(=O)(=O)c1cc2c(cc1Br)CCN2C(=O)CC	·	·	·	–	–	–
CCN(CC)S(=O)(=O)c1ccc(N2CCOCC2)c(NC(=O)COc2ccccc2)c1	–	–	–	–	–	–
Cc1ccccc1-n1c(SCc2csc(Nc3ccccc3)n2)nnc1-c1cccnc1	25.1µM	–	?	–	–	?
SMILES	G9a block	Sfp inh	BAZ2B block	PLK1 PBD inh	HP1b binding inh	JMJD2A Tudor
COc1cc(/C=C2\SC(=O)NC2=O)ccc1OCC(=O)N1CCOCC1	·	·	·	–	–	–
CC(=O)N(Cc1ccccn1)Cc1ccco1	·	–	–	–	–	–
CSc1nnc2c(n1)c(C)nn2-c1cccc(C)c1	10µM	–	28.2µM	–	–	?
O=C1N(Cc2cccc(Cl)c2)C[C@@H]2C[C@@H](c3c[nH]c4ccccc34)N3CCC[C@@]123	35µM	–	–	–	–	?
CCOC(=O)C1=C(C)N=c2s/c(=C\c3ccc(C(=O)O)cc3)c(=O)n2C1c1ccc(F)cc1 (centres undefined)	79.4µM	?	?	29.9µM	–	?
C#CCOCCOCCOCCNc1nc(N2CCN(C(=O)[C@H](C)n3cc(CCC(=O)O)nn3)CC2)nc(N2CCN(C(=O)[C@H](Cc3ccc(O)cc3)n3cc(CCO)nn3)CC2)n1	·	·	·	–	–	–
COC(=O)C1=C(C)N(Cc2ccco2)C(=O)N[C@@H]1c1cccc(C(F)(F)F)c1	89µM	–	?	·	·	·
